A number with no mark means an inactive call. Inconclusive results are not listed. Activity calls are given as the source filed them. Unless noted, calls come from the whole dose curve; as a rule, active = well fitted curve in the direction sought with a large enough effect; inconclusive = small, poorly fitted or top-dose-only effect, or another doubt; inactive = no such curve, though single readings can be large; an effect the other way counts as inactive or inconclusive. Where only a bound is given, the exact number is not on record here.

The source of these data is PubChem BioAssay (NCATS).

Assay [1] can be described thus: AP1 Signaling Pathway (AID 357; active = well fitted curve in either direction with a large enough effect, not every such curve was filed as active;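 note: ME-180 reporter cells stimulated with EGF at its EC50 level; % is set by controls: 0 for no effect and ±100 for the full control effect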). The procedure, abridged:
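Cells are seeded overnight, exposed to compound titrations and an EC50 level of EGF for 5 hours at 37 °C, then loaded with CCF4 dye for 2.5 hours. Beta-lactamase activity under the AP-1 element is read as a blue/green ratio.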

Assay [2] addresses Cytochrome P450 1A2 (Homo sapiens) (UniProt P05177). The experiment in a line: p450-cyp1a2 (AID 410; calls by dose curve;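 note: -100% = full effect of reference inhibitor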). The procedure, abridged:
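20nM CYP1A2 with 100uM Luciferin-ME (at Km) in 100mM KPO4; compound preincubated 10 min, NADPH regeneration added, 60 min at room temperature. Luciferin quantified by luminescence after detection reagent; normalized to 57 uM furafylline.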

Assay [3] in a line: Cell Viability - BJ (AID 421; calls by dose curve;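 note: potency is the fitted concentration of half-maximal effect; cells exposed to compound for 40 hours at 37 °C before readout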). The note with it: BJ fibroblast viability, qHTS. The procedure, abridged:
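Normal human BJ foreskin fibroblasts, 1500/well in complete medium, treated 40 hr at 37 °C. Cellular ATP by CellTiter-Glo luminescence; normalized to DMSO and 100 uM tamoxifen, AC50 from Hill fit.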
On the technique in general: Quantitative high-throughput screening tests each substance at several concentrations.

The nature of assay [4]: Cell Viability - Jurkat (AID 426;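 active = dose-dependent loss of cell ATP signal giving a full or clear fitted curve, ranked by lower potency value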; note: potency is the fitted concentration of half-maximal effect). The note with it: qHTS. In short, it runs like this: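 Jurkat (Clone E6-1) cells, 5000/well in complete medium, exposed to compounds for 40 hr at 37C; intracellular ATP measured by CellTiter-Glo luminescence after 20 min at room temperature. AC50 from Hill fits.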
Assay [5] is described as follows: Cell Viability - Hek293 (AID 427;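 active = compounds whose dose-response curve shows a full or clear partial loss of cell viability, called from curve shape rather than a numeric limit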;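 note: potency is the fitted concentration of half-maximal effect; cells exposed to compound for 40 hours at 37 °C before reading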). As to conditions: qHTS. In short, it runs like this: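 HEK293 cells in complete medium were exposed to compound for 40 hr at 37 °C, then cellular ATP was read by CellTiter-Glo luminescence. Data were normalized to DMSO (basal) and 100 uM tamoxifen (100% inhibition), and AC50 came from Hill fits.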
Assay [6] can be described thus: Cell Viability - HepG2 (AID 433; calls by dose curve;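 note: potency is the fitted concentration of half-maximal effect; potency for ATP loss meaning cytotoxicity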). The note with it: qHTS. The procedure, abridged: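 In this qHTS format, a 40 h, 37 °C compound incubation of HepG2 cells in complete medium precedes a 20 min CellTiter-Glo step at room temperature. Tamoxifen and doxorubicin serve as positive controls; Hill-equation fits yield AC50.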
Assay [7] can be described thus: Cell Viability - MRC5 (AID 434; calls by dose curve;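 note: potency is the fitted concentration of half-maximal effect; potency reflects cytotoxicity seen as loss of intracellular ATP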). As to conditions: MRC5 lung fibroblast viability, qHTS. The procedure, abridged:
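MRC5 normal human lung fibroblasts (1500/well) were treated with compounds for 40 hr at 37 °C in complete medium, and viable cells were measured as intracellular ATP by CellTiter-Glo luminescence. AC50 came from Hill fits, normalized to DMSO and 100 uM tamoxifen.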

Assay [8] in a line: Cell Viability - SK-N-SH (AID 435; calls by dose curve;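 note: potency is the fitted concentration of half-maximal effect; compound exposure lasted 40 h at 37 °C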). As to conditions: SK-N-SH neuroblastoma cell viability qHTS. The procedure, abridged: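 Human neuroblastoma line, 40 h exposure at 37 °C, ATP quantified via luciferase luminescence; DMSO and 100 uM tamoxifen define 0 and 100% inhibition for AC50 fitting.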
Assay [9] is described as follows: NFAT Signaling Pathway (AID 444; active = well fitted curve in either direction with a large enough effect, not every such curve was filed as active;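 note: carbachol stimulus at about its EC50 of 1 µM final; % is set by controls: 0 for no effect and ±100 for the full control effect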). The note with it: Jurkat NFAT-bla M1, carbachol, beta-lactamase ratio, 5 h. In short, it runs like this:
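Jurkat cells carrying an NFAT-driven β-lactamase reporter and co-transfected muscarinic M1 receptor were treated with compound plus carbachol (1 uM final, an EC50 level) for 5 h at 37 °C. CCF4 loading followed for 1 h at RT; 460/530 nm ratio gave %activity.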

In assay [10] the target is Glucocorticoid receptor (Homo sapiens) (UniProt P04150). The experiment in a line: GR-GFP Redistribution (AID 450;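 active = compounds whose dose series gives a full or clear partial fitted curve of increased nuclear translocation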; note: potency is the fitted concentration of half-maximal effect). The note with it: U2OS GR-GFP nuclear translocation, laser cytometry, 2 h.
Glucocorticoid receptor (Homo sapiens), sequence (P04150 whole entry, looked up, the tested form may be a part): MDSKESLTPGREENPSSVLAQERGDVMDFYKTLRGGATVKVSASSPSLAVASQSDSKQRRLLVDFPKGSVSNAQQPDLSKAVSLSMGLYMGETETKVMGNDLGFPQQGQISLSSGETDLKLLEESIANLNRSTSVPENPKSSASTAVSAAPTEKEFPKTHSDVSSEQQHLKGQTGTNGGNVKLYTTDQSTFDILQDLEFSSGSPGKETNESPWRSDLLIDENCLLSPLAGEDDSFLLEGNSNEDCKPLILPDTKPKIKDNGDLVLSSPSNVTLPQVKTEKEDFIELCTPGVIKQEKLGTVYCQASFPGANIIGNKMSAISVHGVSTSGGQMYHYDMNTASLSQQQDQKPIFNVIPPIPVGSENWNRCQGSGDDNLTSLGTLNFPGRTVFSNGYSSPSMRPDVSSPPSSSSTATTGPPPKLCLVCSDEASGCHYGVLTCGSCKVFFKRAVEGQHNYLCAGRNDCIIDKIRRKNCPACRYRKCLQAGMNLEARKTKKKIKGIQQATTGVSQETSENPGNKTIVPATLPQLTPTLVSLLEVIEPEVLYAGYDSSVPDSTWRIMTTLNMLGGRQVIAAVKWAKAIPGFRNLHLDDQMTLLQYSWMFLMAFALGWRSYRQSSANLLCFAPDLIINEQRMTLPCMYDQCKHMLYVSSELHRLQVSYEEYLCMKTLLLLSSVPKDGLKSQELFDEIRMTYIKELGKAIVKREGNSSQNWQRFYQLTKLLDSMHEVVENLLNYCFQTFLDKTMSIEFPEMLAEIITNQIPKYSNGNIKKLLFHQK
For assay [11] the target is unchanged. The experiment in a line: GR-EFC Redistribution (AID 451; calls by dose curve; note: potency is the fitted concentration of half-maximal effect). The note with it: CHO-K1 GR-EFC translocation, beta-gal luminescence, 2 h. The procedure, abridged: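 CHO-K1 cells stably expressing nuclear-localized β-gal enzyme acceptor and GR fused C-terminally to the enzyme donor fragment; ligand-driven nuclear translocation restores β-gal by complementation. Compounds titrated up to 46 uM final, 2 h at 37 °C; luminescence read.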

Assay [12] deals with Mitogen-activated protein kinase 10 (Mus musculus) (UniProt Q61831). The experiment in a line: JNK3 AlphaScreen Assay (AID 530; active = well fitted curve in either direction with a large enough effect, not every such curve was filed as active;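 note: kinase came from lysate of stimulated human HepG2 cells; signal reports phosphorylation of biotinylated GST-cJun 1-79 at Ser73 with 10 µM ATP; % is set by controls: 0 for no effect and ±100 for the full control effect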). In short, it runs like this: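 Inhibitors reduce antibody binding to phosphorylated biotin-cJun, lowering AlphaScreen luminescence. Lysates from HepG2 cells pre-activated by IL-1beta plus TNF-alpha supplied JNK3; compounds were titrated.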
(In general: Alpha assays give light when donor and acceptor beads are brought close together.)

Assay [13] is described as follows: Cell Viability - N2a (AID 540).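 Note: plate controls were DMSO alone for no effect and tamoxifen control for full effect; nearly all actives have a fitted effect of over 45% in size.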 The procedure, abridged: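 Mouse neuroblastoma N2a cells, 1500/well, exposed to compounds 40 h at 37 °C in complete medium. Viability measured as cellular ATP by CellTiter-Glo luminescence; AC50 from Hill fits of concentration-response.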
Assay [14] in a line: Cell Viability - NIH 3T3 (AID 541).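 Note: plate controls were DMSO alone for no effect and tamoxifen positive control for full effect; nearly all actives have a fitted effect of over 25% in size.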 The note with it: NIH 3T3 cell viability, qHTS; at 92.2 µM (top of the series). The procedure, abridged: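 Mouse NIH 3T3 fibroblasts, 1000 cells/well, rested 5 hr at 37 °C, then exposed to compound for 40 hr at 37 °C in complete medium. Viability read as intracellular ATP by CellTiter-Glo luminescence; AC50 from Hill-equation fits of concentration-response data.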

Assay [15] in a line: Cell Viability - HUV-EC-C (AID 542). Note: % is set by controls: 0 for no effect and ±100 for the full control effect; nearly all actives have a fitted effect of over 35% in size. The procedure, abridged:
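HUV-EC-C human vascular endothelial cells, 1000/well, exposed to compound for 40 hr at 37 °C in complete medium. Intracellular ATP was read by CellTiter-Glo luminescence. AC50 came from Hill-equation fits of concentration-response data.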

A short description of assay [16]: Cell Viability - H-4-II-E (AID 543). Note: % is set by controls: 0 for no effect and ±100 for the full control effect; nearly all actives have a fitted effect of over 35% in size. The procedure, abridged: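 Rat hepatoma H-4-II-E cells, 1500 per well, treated 40 h at 37 °C in complete medium. Cellular ATP read by CellTiter-Glo luminescence; AC50 from Hill fits of concentration-response.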
Assay [17] is described as follows: Cell Viability - SH-SY5Y (AID 544).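 Note: 0% = DMSO alone and -100% = 100 µM tamoxifen; nearly all actives have a fitted effect of over 55% in size.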 In short, it runs like this: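 SH-SY5Y human neuroblastoma cells (1500/well) incubated 5 h, then compound-treated 40 h at 37 °C in complete medium. Viability read as intracellular ATP by CellTiter-Glo luminescence after 20 min; AC50 from Hill-equation fits of qHTS concentration-response.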
Assay [18] is described as follows: Cell Viability - Renal Proximal Tubule (AID 545).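 Note: 0% = DMSO only and -100% = 100 µM tamoxifen; nearly all actives have a fitted effect of over 40% in size.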 In short, it runs like this:
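In this qHTS format, normal rat kidney-derived proximal tubule cells in complete culture medium receive compound titrations, then sit 40 hours at 37 °C before luciferase-based ATP quantitation; potency is reported as AC50 from concentration-response curves.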

Assay [19] can be described thus: Cell Viability - Mesenchymal (AID 546).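 Note: cells exposed to compound for 40 hours before reading; 0% = DMSO only and -100% = 100 µM tamoxifen.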 The procedure, abridged:
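Normal human renal glomerulus-derived kidney mesenchymal cells, 1000 per well in complete medium, were treated with compounds for 40 hr at 37 °C. Viability was read as intracellular ATP by CellTiter-Glo luminescence; AC50 values came from Hill-equation fits of qHTS concentration-response data.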

Assay [20] can be described thus: Stat Signaling Pathway (AID 446; active = well fitted curve in either direction with a large enough effect, not every such curve was filed as active;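 note: ME-180 cervical cancer cells given 40 pM IL-6 alongside compound; SIE-controlled beta-lactamase reporter measured as 460/530 nm FRET emission ratio; % is set by controls: 0 for no effect and ±100 for the full control effect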). In short, it runs like this:
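ME-180 cells carrying a SIE-driven beta-lactamase reporter are stimulated with 40 pM IL-6 for 5 h at 37C in the presence of compound. The 460/530 nm FRET substrate ratio is read after 2.5 h at RT. Data are normalised to 300 pM IL-6 and to 125 nM JAK inhibitor controls.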

Cytochrome P450 1A2 (Homo sapiens), sequence (P05177 whole entry, looked up): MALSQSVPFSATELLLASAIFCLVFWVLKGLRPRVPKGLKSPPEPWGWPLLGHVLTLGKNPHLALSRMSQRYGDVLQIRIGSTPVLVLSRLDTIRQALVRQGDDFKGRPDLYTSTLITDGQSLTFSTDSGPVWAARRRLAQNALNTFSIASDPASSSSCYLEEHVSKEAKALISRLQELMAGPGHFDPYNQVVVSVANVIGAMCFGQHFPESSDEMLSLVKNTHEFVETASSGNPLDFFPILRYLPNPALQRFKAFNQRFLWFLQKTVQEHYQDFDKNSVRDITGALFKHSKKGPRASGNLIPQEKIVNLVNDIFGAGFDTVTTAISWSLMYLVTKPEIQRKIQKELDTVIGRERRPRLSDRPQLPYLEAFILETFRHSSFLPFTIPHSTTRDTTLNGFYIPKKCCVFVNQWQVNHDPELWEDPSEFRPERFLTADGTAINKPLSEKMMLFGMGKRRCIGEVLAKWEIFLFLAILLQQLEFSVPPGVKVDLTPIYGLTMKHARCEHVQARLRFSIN

Turning to `NCCc1ccc(O)cc1`, the outcome in assay [1], in assay [12], in assay [13], in [18] and in [19] was inactive. For the same compound, the Potency result in assay [2], in [15], in [16] and in assay [17] was “inactive” in each case. The Potency in assay [3], in [4], in assay [5], in assay [6], in assay [7] and in assay [8] was above 92 µM throughout. Further, the Potency in assay [10] and in assay [11] was above 46 µM in each case. For the same compound, the activity change, negative = inhibition in [9] (at 38 µM (top of the series)) is 5.43%. For the same compound, the activity change, negative = cytotoxicity in [14] is -149% (active).

`CNC(C)(C)Cc1ccccc1`: the call in assay [1], in assay [20] and in assay [12] was inactive. Moreover, in assay [2], the Potency result was “inactive”. Besides, the activity change, negative = inhibition in assay [9] (at 17.2 µM (top of the series)) was -3.4%. Besides, the Potency in assay [10] and in assay [11] was above 20.6 µM throughout.

With `CC(C)c1cccc(C(C)C)c1O`, the compound was classed as inactive in [1], in assay [20], in [12], in [13], in assay [18] and in assay [19]. Moreover, the Potency in [3], in assay [4], in assay [5], in assay [6], in assay [7] and in assay [8] was above 92 µM throughout. Further, the figures for the activity change, negative = inhibition in assay [9] (at 17.2 µM (top of the series)) and in assay [9] (at 38 µM (top of the series)) were -3.69% and 7.25%, respectively. In [14], the activity change, negative = cytotoxicity is 4.32%. Further, the Potency entry in [15], in assay [16] and in assay [17] was “inactive” throughout.

As for `C[C@]12CCC(=O)C=C1CC[C@@H]1[C@@H]2CC[C@@]2(C)[C@H]1CC[C@]2(C)O`, the Potency in assay [3], in [6] and in assay [7] was above 92 µM each time. Moreover, the result in assay [12] and in [19] was inactive. Besides, the activity change, negative = cytotoxicity in assay [14] is -123% (active). Besides, the Potency entry in assay [15] was “inactive”.

Regarding `CCCC(C)(COC(N)=O)COC(N)=O`, the Potency in assay [3], in assay [4], in [5], in assay [6], in [7] and in [8] was above 92 µM each time. For the same compound, the outcome in assay [13], in assay [18] and in assay [19] was inactive. Moreover, the activity change, negative = cytotoxicity in assay [14] was -19.1%. Further, the Potency result in assay [15], in assay [16] and in assay [17] was “inactive” throughout.

As for `CCC1(CC)C(=O)C=CNC1=O`, the outcome in assay [1], in assay [20] and in [12] was inactive. Also, the Potency result in [2] is “inactive”. In assay [9] (at 17.2 µM (top of the series)), the activity change, negative = inhibition is -4.7%. Besides, the Potency in [10] and in assay [11] was above 20.6 µM each time.

With `CC(C)N(CCC(C(N)=O)(c1ccccc1)c1ccccn1)C(C)C` (stereo not given), the result in [1] and in [20] was inactive.

Take `C=CCN1C[C@H](C)N([C@H](c2ccc(C(=O)N(CC)CC)cc2)c2cccc(OC)c2)C[C@H]1C`: the Potency in assay [10] and in assay [11] was above 46 µM each time. In addition, the call in [12] was inactive.

Take `Nc1ccccc1C(=O)O`: the Potency in assay [3], in [4], in assay [5], in assay [6], in assay [7] and in [8] was above 92 µM in each case. Besides, the result in assay [12], in assay [13], in assay [18] and in assay [19] was inactive. Also, the activity change, negative = cytotoxicity in [14] is -17.8%. Moreover, the Potency entry in assay [15], in assay [16] and in [17] was “inactive” each time.
